uPA surface inh: cell surface uPA generation inhibition; Potency, µM (highest dose often 38.3 µM), for the others: at the highest dose activity change, negative = inhibition, most hits filed as inhibitors; cell surface uPA generation assay, qHTS; AID 540303; hit rate 0.31% among 330,000; active = well fitted inhibition curve with a large enough effect; inconclusive = small, poorly fitted or top-dose-only effect; inactive = no such curve, though single readings can be large or run the other way; tested in mouse RAW 264.7 cells; note: potency is the fitted concentration of half-maximal effect; nearly all actives have a fitted effect of over 55% in size
IL-1B inflam inh: blocks inflammasome-driven IL-1 beta release. THP-1 LPS/ATP IL-1B secretion, AlphaLISA, 16 h; stronger effect = lower value. activity change, % at 57.5 µM. hit rate 4.7% among 360,000. AID 743279; in the data active = activity change below about -50%; inconclusive = mostly about -30% to -49%
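Secreted IL-1B measured by AlphaLISA bead assay after 16 h compound exposure of THP-1 cells; compounds (final up to 57.5 uM) added 1 h before LPS (250 ng/mL) and ATP (1.25 mM) stimulation; lower signal means less secretion.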
TDP1 cell noCPT: qHTS for Inhibitors of human tyrosyl-DNA phosphodiesterase 1 (TDP1): qHTS in cells in absence of CPT. DT40 Tdp1-/- hTDP1 cells, no CPT, ATP luminescence, 48 h. Potency, µM (top dose mostly 46.2 µM), for the others: at the top dose activity change, negative = growth inhibition, most hits filed as inhibitors. hit rate 15% among 420,000; note: potency is the fitted concentration of half-maximal effect; nearly all actives have a fitted effect of over 55% in size
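Readout: luminescence from CellTiter-Glo after 30 min in the dark at RT. Cells: DT40 Tdp1-/- with stable hTDP1, 400/well. Exposure: compounds alone, ≥48 hr, 37 °C.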
DT40 TDP1 CPT: DT40-hTDP1 cell growth loss with CPT; chicken DT40 Tdp1-/-;hTDP1 cells + 20 nM CPT, ATP luminescence, 48 h; Potency, µM (titrated, usually from 46.2 µM), inactives show top-dose activity change, negative = growth inhibition, actives largely listed as inhibitors; hit rate 12% among 420,000; AID 686979; note: potency is the fitted concentration of half-maximal effect; nearly all actives have a fitted effect of over 55% in size
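Chicken DT40 Tdp1-/- cells complemented with human TDP1, 400 cells/well, exposed to compounds plus 20 nM camptothecin for at least 48 h at 37 C; viability read as ATP content by CellTiter-Glo luminescence.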
HT1080 IDH1KD tx: kills HT-1080 cells with IDH1 knockdown | HT-1080 IDH1 knockdown viability, ATP luminescence, 48 h | Potency, µM (top dose mostly 46.1 µM), for the others: at the top dose activity, negative = toxicity, most hits filed as cytotoxic | hit rate 2% among 360,000 | AID 686971;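 note: potency is the fitted concentration of half-maximal effect; 0% = DMSO wells and -100% = cell-free medium wells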
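Viability of IDH1-knockdown HT-1080 fibrosarcoma cells was assessed by CellTiter-Glo after 48 h at 37 °C with titrated compound; concentration-effect curves were classified by fit quality and response size.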
HT1080NT lethal: kills 2HG-producing HT-1080-NT fibrosarcoma cells | Potency, µM (highest dose often 46.1 µM), without a hit: at the highest dose activity, negative = less viability, most hits filed as cytotoxic | HT-1080-NT fibrosarcoma viability, CellTiter-Glo ATP luminescence, 48 h | hit rate 1.6% among 360,000 | AID 686970;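 note: NT is the 2HG producing partner of a matched IDH1 knockdown line; potency is the fitted concentration of half-maximal effect; 0% = DMSO-treated cells and -100% = media-only wells without cells; nearly all actives have a fitted effect of over 55% in size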
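HT-1080-NT; 750 cells/well; 5% FBS RPMI; 48 h compound, 37 degrees C; CellTiter-Glo luminescence; curve fitting and curve-class assignment.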
An asterisk follows results filed as active; i = inactive; ? = inconclusive; . = no result shown. Shown are actives, neighbours in structure and some others; about 19% of the full set was active somewhere. Unless noted, calls come from the whole dose curve; as a rule, active = well fitted curve in the direction sought with a large enough effect; inconclusive = small, poorly fitted or top-dose-only effect, or another doubt; inactive = no such curve, though single readings can be large; an effect the other way counts as inactive or inconclusive. Unless noted, % is set by controls: 0 for no effect and ±100 for the full control effect.

SMILES	uPA surface inh	IL-1B inflam inh	TDP1 cell noCPT	DT40 TDP1 CPT	HT1080 IDH1KD tx	HT1080NT lethal
COc1ccc(NC(=O)CSc2ccc3nc(-c4ccccc4)cn3n2)cc1OC	.	.	-21.7%	-20.5%	.	.
Cc1ccc([C@@H]2C[C@H]3[C@@H](CN2S(=O)(=O)c2ccc(Cl)cc2)C(=O)C[C@@H](c2ccc(C)cc2)N3S(=O)(=O)c2ccc(Cl)cc2)cc1	.	-0.9	1.8%	-6.2%	-0.2%	7.4%
COc1ccc(C2CC(c3ccccc3)=NN2C(=O)COC(=O)C2(C)CC2(Cl)Cl)cc1 (centres undefined)	0.9%	-68.1*	?	?	-23.9%	-23.7%
Cc1ccccc1OCc1nc2ccccc2c(=O)n1/N=C/c1c[nH]c2ccccc12	-1.6%	9.4	-101.0%	-68.1%	?	?
CCCSc1nc(N)nc2c1ncn2C1OC(CO)C(O)C1O (centres undefined)	-2.0%	16.5	-2.1%	-9.3%	3.2%	3.5%
O=C(Nc1ccccn1)C(=O)Nc1ccccn1	-14.4%	4.4	-13.3%	-3.8%	1.2%	-5.3%
Clc1ccccc1OCc1nnc2n1CCCCC2	1.0%	-5.1	26.1%	-23.6%	1.3%	-3.7%
CC[C@@H](C)[C@@H]1CN([C@@H](C)CN2CCC[C@H]2CN2C(N)=NC[C@H]2CC(C)C)C(=N)N1CCCC1CCCC1	4.6%	?	23.1µM*	?	-1.1%	0.1%
COc1ccc(CN2COc3ccc4c(oc(=O)c5ccccc54)c3C2)cc1OC	.	.	-7.9%	-14.8%	.	.
CCc1ccc(CN(C(=O)c2oc3ccccc3c2C)C2CCS(=O)(=O)C2)cc1 (centres undefined)	9.1%	-27.3	18.4µM*	?	-5.5%	-0.4%
CC1=NN(c2ccccc2)C(=O)C1C(=O)c1ccc(Cl)cc1 (centres undefined)	?	51.4	23.1µM*	20.6µM*	-21.6%	?
Cc1ccc(CNC(=O)c2c(C)oc3ncnc(N4CCOCC4)c23)cc1	.	.	-26.8%	-21.8%	.	.
O=C(Nc1ccc2c(c1)CCCN2C(=O)c1cccs1)c1cccc(F)c1	-3.1%	.	?	?	?	?
CCCCCCCCCCCCCCCC(=O)OC[C@@H](COP(=O)([O-])OCC[N+](C)(C)C)OC(=O)CCCCCCCCCCCCCCC	.	.	-5.8%	-16.6%	.	.
O=C(CCS(=O)(=O)c1ccc(F)cc1)Nc1nc(-c2ccncc2)cs1	?	?	9.2µM*	13µM*	-0.3%	-15.9%
Cc1ccc(NC(=O)CNCCCN2CCOCC2)cc1S(=O)(=O)N1CCCCC1	0.3%	-16.6	-1.1%	?	-21.4%	-15.6%
COc1ccc(CC2NCCC3=CC(=O)CCC32)cc1O (centres undefined)	-3.2%	.	.	.	.	.
Cc1ccc(-c2nc(CCN3C(=O)c4ccccc4C3=O)cs2)cc1	.	-4.3	-14.5%	?	10µM*	?
COCCNCc1cc(C)n(-c2cc(S(=O)(=O)N3CCOCC3)ccc2N2CCCC2)c1C	0.3%	-25.2	?	?	-8.4%	-2.4%
CCc1nc2c(OCC3COc4ccccc4O3)cccn2c1N(C)C(=O)c1cccs1 (centres undefined)	.	-13.5	?	?	14.9%	-12.9%
Cc1ccc(NC(=O)C[n+]2cc(-c3ccc(C)cc3)n3c2CCC3)cc1	3.1%	.	5.17µM*	4.11µM*	-1.2%	-7.9%
CCOCCc1nnc(NC(=O)C(=O)c2cc(C)n(-c3cccc(C)c3)c2C)s1	.	.	?	-4.0%	.	.
O=C(NNC(=O)C1CCC1)c1ccc(Br)cc1	2.1%	-11.1	-0.5%	9.8%	14.3%	27.9%
COc1ccc(CN2CCCC(Cn3cc(C(=O)N4CCCC4)nn3)C2)c(O)c1 (centres undefined)	.	.	-5.8%	1.1%	.	.
Cc1ccc(CN(Cc2ccccn2)C(=O)Nc2ccc(C)c(C)c2)cc1	-0.1%	-57.9*	?	?	?	-18.9%
SMILES	uPA surface inh	IL-1B inflam inh	TDP1 cell noCPT	DT40 TDP1 CPT	HT1080 IDH1KD tx	HT1080NT lethal
CN(C)Cc1ccccc1-c1nc(N(C)Cc2ccco2)c2ccccc2n1	.	.	8.2µM*	18.4µM*	.	.
Cc1ccc(C)c(C(=O)CN2C(=O)NC3(CCc4ccccc43)C2=O)c1 (centres undefined)	-17.2%	3.9	?	?	2.9%	-5.5%
O=C(/C=C/c1ccc(-c2ccccc2[N+](=O)[O-])o1)c1ccc(Br)cc1	.	-65.9*	16.4µM*	?	?	?
Cc1ccc(-c2nc(C(=O)NCCCN3CCOCC3)cc3c2[nH]c2ccccc23)cc1	-28.4%	-52.0*	3.26µM*	3.26µM*	-13.9%	-9.0%
Cc1cccc(C)c1NC(=O)COC(=O)c1ccc([N+](=O)[O-])o1	.	-2.1	-17.4%	-4.0%	18.1%	13.8%
O=C(O)Cc1cccc(-c2cc(CCCCCCc3ccc(O[C@H]4O[C@H](CO)[C@@H](O)[C@H](O)[C@@H]4O)c(-c4cccc(CC(=O)O)c4)c3)ccc2O[C@H]2O[C@H](CO)[C@@H](O)[C@H](O)[C@@H]2O)c1	.	.	8.7%	1.8%	.	.
CC(C)c1ccc(/C=C/C(=O)Nn2cnnc2)cc1	.	.	0.5%	1.5%	11.5%	8.9%
Cc1ccc2c(c1)sc1nncn12	.	28.8	5.4%	4.5%	17.4%	-2.5%
CCOc1ccc(CCNC(=O)CCc2nnc3ccc(N4CCCCC4)nn23)cc1OCC	3.6%	1.7	11.6µM*	?	-5.0%	7.7%
CCOc1c(CNCCNC(=O)c2nonc2N)cccc1OC	4.5%	-16.5	-24.7%	?	-4.5%	?
O=C(CCC(=O)N1CCN(Cc2ccc(F)cc2)CC1)Nc1nnc(C(F)(F)F)s1	-18.9%	48.5	20.0%	-17.3%	-5.2%	-4.8%
O=C(NCC(=O)N(c1ccc(F)cc1)C(C(=O)NC1CCCCC1)c1ccncc1)c1ccco1 (centres undefined)	2.4%	-0.4	-14.3%	-20.6%	22.3%	19.8%
Cc1ccc(C)c(S(=O)(=O)N2CCN(C(=O)c3sccc3C)CC2)c1	-2.1%	?	?	-21.4%	6.3%	6.8%
CCCN(CCC)C(=O)Cn1c(=O)n(-c2ccc(OC)cc2OC)c(=O)c2c3c(sc21)CCC3	.	.	?	-2.9%	.	.

Screens as filed in PubChem BioAssay.
